Inconclusive results are not listed. Activity calls are given as the source filed them. Unless noted, the call rests on the fitted dose curve.
Tests used:
[1] = Nuclear factor erythroid 2-related factor 2/antioxidant responsive element (Nrf2/ARE) small molecule agonists: qHTS cell viability counter screen in human keratinocytes (AID 1919968; active means well fitted curve in the direction sought with a large enough effect in the repeat runs; an effect the other way counts as inactive or inconclusive; further: nearly all actives have a fitted effect of over 55% in size; further: potency means the concentration at half of the fitted maximal effect)
In short: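 Seed 1,500 KeratinoSens cells per well, then incubate 5 h at 37 C/5% CO2. Add compounds in DMSO and incubate 23 h. Add CellTiter-Fluor, wait 1 h and read fluorescence.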

[2] = Nuclear factor erythroid 2-related factor 2/antioxidant responsive element (Nrf2/ARE) small molecule agonists: luciferase reporter gene qHTS assay in human keratinocytes (AID 1919969); further: nearly all actives have a fitted effect of over 35% in size; further: potency means the concentration at half of the fitted maximal effect
[3] = target: Gonadotropin-releasing hormone receptor (Homo sapiens) (UniProt P30968); experiment: Human gonadotropin-releasing hormone receptor (GnRHR) small molecule agonists, calcium flux assay in GnRHR-HEK293 cells (AID 1920063); further: nearly all actives have a fitted effect of over 35% in size
Sequence of Gonadotropin-releasing hormone receptor (Homo sapiens) (P30968 whole entry, looked up): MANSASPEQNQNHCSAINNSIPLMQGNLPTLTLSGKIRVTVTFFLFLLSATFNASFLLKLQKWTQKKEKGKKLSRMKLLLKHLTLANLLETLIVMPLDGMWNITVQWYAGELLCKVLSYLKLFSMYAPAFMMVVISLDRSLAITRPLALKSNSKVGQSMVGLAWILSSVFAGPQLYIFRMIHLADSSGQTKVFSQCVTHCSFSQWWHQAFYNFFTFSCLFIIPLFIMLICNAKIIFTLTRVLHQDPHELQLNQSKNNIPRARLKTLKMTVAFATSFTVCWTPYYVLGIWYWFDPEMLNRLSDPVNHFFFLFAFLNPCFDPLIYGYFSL
In short: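 Cells: HEK293 stably expressing human GnRHR. Steps: overnight (18 h) culture, 1 h calcium dye loading at 37 C, compound addition, kinetic fluorescence read at 480/540 nm. Each compound tested at 15 concentrations in triplicate.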

[4] = target: KiSS-1 receptor (Homo sapiens) (UniProt Q969F8); experiment: Human kisspeptin (KISS1R) small molecule agonists, calcium flux assay in KISS1R-HEK293 cells (AID 1920064; active means well fitted curve in the direction sought with a large enough effect in the repeat runs; an effect the other way counts as inactive or inconclusive)
Sequence of KiSS-1 receptor (Homo sapiens) (Q969F8 whole entry, looked up): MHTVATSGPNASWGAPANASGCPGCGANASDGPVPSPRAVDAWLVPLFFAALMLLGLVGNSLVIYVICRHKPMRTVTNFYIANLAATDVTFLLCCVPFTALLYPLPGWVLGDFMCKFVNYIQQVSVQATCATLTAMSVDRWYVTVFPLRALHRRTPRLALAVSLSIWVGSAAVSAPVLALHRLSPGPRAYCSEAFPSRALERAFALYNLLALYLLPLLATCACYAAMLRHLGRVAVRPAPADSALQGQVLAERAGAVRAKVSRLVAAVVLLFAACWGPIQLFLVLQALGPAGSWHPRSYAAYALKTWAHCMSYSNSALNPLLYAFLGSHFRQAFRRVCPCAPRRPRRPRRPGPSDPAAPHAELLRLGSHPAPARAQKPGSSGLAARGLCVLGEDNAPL
In short: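 Cells plated and incubated 18 h; dye added, 1 h at 37 C; compounds in DMSO pinned in; signal read at 480/540 nm every second for 3 min. Each compound tested at 15 concentrations in triplicate.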

[5] = G protein-coupled receptor (GPCR) small molecule agonists, calcium flux assay: HEK293 wild type cell line counter screen (AID 1920065)
In short: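 Counter-screen of the Tox21 10K library for non-specific calcium release: dye-loaded cells received compounds in DMSO and were monitored by kinetic fluorescence (480/540 nm, 3 min). Fifteen concentrations, run in triplicate.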

[6] = p53 small molecule agonists, cell-based qHTS assay with human liver microsomes (AID 1963577);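 further: p53 response element beta-lactamase reporter cells with liver microsomes plus NADPH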
In short: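 Steps: plate p53RE-bla cells, incubate 5 h at 37 C; add compound in DMSO; add microsomes (0.5 mg/mL final) and NADPH (0.5 mg/mL final); incubate 16 h at 37 C; add LiveBLAzer, 2 h RT; read fluorescence.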

[7] = p53 small molecule agonists, cell-based qHTS assay with rat liver microsomes (AID 1963578)
In short: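 Metabolic activation is supplied by rat liver microsomes with NADPH (each 0.5 mg/mL final). p53RE-bla cells incubate with compound 16 h at 37 C; reporter activity is measured by LiveBLAzer fluorescence.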

[8] = p53 small molecule agonists, cell-based qHTS assay with human liver microsomes: qHTS cell viability counter screen (AID 1963579); further: nearly all actives have a fitted effect of over 45% in size; further: potency means the concentration at half of the fitted maximal effect
In short: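 After the 460/530 nm beta-lactamase read, CellTiter-Glo was added to the same wells and luminescence measured after 30 min at room temperature, giving viability of p53RE-bla cells treated 16 h with compounds plus microsomes and NADPH.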

[9] = p53 small molecule agonists, cell-based qHTS assay with rat liver microsomes: qHTS cell viability counter screen (AID 1963580); further: nearly all actives have a fitted effect of over 45% in size
In short: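 Viability is assessed in parallel with the p53 reporter read: HCT-116 p53RE-bla cells receive compounds plus rat microsomes and NADPH (0.5 mg/mL final apiece), incubate 16 h at 37 C, and then CellTiter-Glo luminescence is recorded.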

[10] = p53 small molecule agonists, cell-based qHTS assay: qHTS cell viability counter screen (AID 1963581); further: nearly all actives have a fitted effect of over 45% in size
In short: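 Cells: HCT-116 with p53 response element-driven beta-lactamase. Treatment: 16 h, 37 C, compounds in DMSO. Read: CellTiter-Glo luminescence after 30 min RT.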

[11] = p53 small molecule agonists, cell-based qHTS assay (AID 1963582; active means well fitted activation curve with a large enough effect in the signal ratio in the repeat runs, not every such curve was filed as active; the % refers to the signal ratio)
In short: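 Quantitative HTS in p53RE-bla cells: after a 5 h settling period, compounds delivered in DMSO were left on cells for 16 h at 37 C, and reporter induction was measured as fluorescence following 2 h substrate loading.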

[12] = target: 5-hydroxytryptamine receptor 2A (Homo sapiens) (UniProt P28223); experiment: 5-hydroxytryptamine receptor 2A (HTR2A) small molecule antagonists, cell-based qHTS assay (AID 1963586); further: nearly all actives have a fitted effect of over 45% in size
Sequence of 5-hydroxytryptamine receptor 2A (Homo sapiens) (P28223 whole entry, looked up): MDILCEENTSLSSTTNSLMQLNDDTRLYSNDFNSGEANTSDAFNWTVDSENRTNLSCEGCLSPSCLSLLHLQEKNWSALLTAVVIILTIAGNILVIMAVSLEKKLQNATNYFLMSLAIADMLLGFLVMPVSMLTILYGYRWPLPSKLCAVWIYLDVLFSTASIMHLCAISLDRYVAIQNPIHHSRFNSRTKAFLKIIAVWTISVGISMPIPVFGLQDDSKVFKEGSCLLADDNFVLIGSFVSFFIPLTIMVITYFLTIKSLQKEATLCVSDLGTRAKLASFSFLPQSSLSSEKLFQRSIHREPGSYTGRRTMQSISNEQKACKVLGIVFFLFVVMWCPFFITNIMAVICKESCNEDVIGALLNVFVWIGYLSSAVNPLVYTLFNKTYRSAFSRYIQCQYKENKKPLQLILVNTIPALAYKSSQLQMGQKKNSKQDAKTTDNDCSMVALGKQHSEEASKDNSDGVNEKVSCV
In short: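 Antagonist-mode intracellular calcium assay: DOI (4 nM) added after 5 min compound pre-incubation at room temperature to dye-loaded HTR2A-CHO cells. Fluorescence followed for 3 min, sampled every second.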

[13] = target: 5-hydroxytryptamine receptor 2A (Homo sapiens) (UniProt P28223); experiment: 5-hydroxytryptamine receptor 2A (HTR2A) small molecule agonists, cell-based qHTS assay (AID 1963587); further: nearly all actives have a fitted effect of over 30% in size
In short: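 CHO cells stably expressing human HTR2A, plated 18 h, loaded with calcium dye 1 h at 37 C. Agonist mode: compounds added and intracellular calcium fluorescence recorded kinetically for 2 min at 1 sec intervals.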

[14] = target: Muscarinic acetylcholine receptor M1 (Homo sapiens) (UniProt P11229); experiment: Cholinergic receptor muscarinic 1 (CHRM1) small molecule antagonists, cell-based qHTS assay (AID 1963588); further: nearly all actives have a fitted effect of over 40% in size; further: potency means the concentration at half of the fitted maximal effect
Sequence of Muscarinic acetylcholine receptor M1 (Homo sapiens) (P11229 whole entry, looked up): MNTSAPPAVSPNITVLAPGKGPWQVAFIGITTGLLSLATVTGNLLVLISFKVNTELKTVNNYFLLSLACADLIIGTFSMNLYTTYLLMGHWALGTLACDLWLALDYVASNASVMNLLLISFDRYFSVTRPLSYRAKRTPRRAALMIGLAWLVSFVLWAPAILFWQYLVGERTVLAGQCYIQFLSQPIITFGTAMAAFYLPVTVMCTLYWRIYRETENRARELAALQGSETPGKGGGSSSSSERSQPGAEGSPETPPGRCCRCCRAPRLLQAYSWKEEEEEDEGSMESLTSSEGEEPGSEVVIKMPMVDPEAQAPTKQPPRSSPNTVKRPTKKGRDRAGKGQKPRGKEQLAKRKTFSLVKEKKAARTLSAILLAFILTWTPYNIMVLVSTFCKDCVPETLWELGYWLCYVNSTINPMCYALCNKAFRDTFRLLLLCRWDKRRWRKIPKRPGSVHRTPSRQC
In short: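 CHRM1-CHO calcium-flux assay, antagonist mode. Cells were seeded 18 h, dye-loaded 1 h at 37 C and given compound for 5 min at RT, then acetylcholine was added at 50nM. FDSS fluorescence was read 3 min; 15 concentrations, three runs.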

[15] = target: Muscarinic acetylcholine receptor M1 (Homo sapiens) (UniProt P11229); experiment: Cholinergic receptor muscarinic 1 (CHRM1) small molecule agonists, cell-based qHTS assay (AID 1963589); further: nearly all actives have a fitted effect of over 35% in size
In short: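 Agonist-mode qHTS in CHO cells stably carrying human muscarinic M1. Intracellular calcium is tracked by fluorescence every second after compound transfer; each compound runs at 15 concentrations in three independent runs.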

[16] = cAMP Responsive Elements (CRE) small molecule agonists, cell-based qHTS assay (AID 1963590)
In short: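 Agonist mode qHTS in CRE-bla HEK 293T cells: compounds dosed from DMSO for 3 h at 37 C/5% CO2, followed by LiveBLAzer B/G FRET substrate for 2 h at room temperature.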

[17] = cAMP Responsive Elements (CRE) small molecule antagonists, cell-based qHTS assay (AID 1963591; active means well fitted inhibition curve with a large enough effect in the signal ratio in the repeat runs, not every such curve was filed as active; the % refers to the signal ratio)
In short: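 Antagonist mode: test compounds are co-incubated with the adenylyl cyclase activator NKH477 (0.25 uM final) on CRE-bla HEK293T cells for 3 h at 37 °C, followed by LiveBLAzer substrate loading.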

[18] = target: Beta-2 adrenergic receptor (Homo sapiens) (UniProt P07550); experiment: Adrenergic beta2 receptor (ADRB2) small molecule antagonists, cell-based qHTS assay (AID 1963592); further: series mostly up to about 92 µM; nearly all actives have a fitted effect of over 50% in size
Sequence of Beta-2 adrenergic receptor (Homo sapiens) (P07550 whole entry, looked up): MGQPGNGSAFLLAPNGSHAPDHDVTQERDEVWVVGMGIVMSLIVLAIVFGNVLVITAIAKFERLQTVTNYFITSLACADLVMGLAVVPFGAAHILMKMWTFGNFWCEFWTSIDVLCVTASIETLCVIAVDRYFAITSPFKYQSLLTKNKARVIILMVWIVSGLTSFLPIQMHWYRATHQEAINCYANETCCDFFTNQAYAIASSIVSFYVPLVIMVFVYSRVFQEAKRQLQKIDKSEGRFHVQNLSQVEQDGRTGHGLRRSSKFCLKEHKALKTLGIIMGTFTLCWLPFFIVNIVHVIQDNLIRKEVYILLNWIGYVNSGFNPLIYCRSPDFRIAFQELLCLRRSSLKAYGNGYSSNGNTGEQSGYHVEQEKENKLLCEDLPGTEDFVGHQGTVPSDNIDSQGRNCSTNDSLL
In short: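 Cells (CHO, stable ADRB2 overexpression) incubated 18-20hr at 37C; compounds added from DMSO; agonist mix (1nM isoproterenol, 100uM IBMX, 25uM Ro-20-1724) added; 0.5hr RT; d2-cAMP and anti-cAMP-cryptate added; 1hr RT; 665/615 nm read.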

[19] = target: D(2) dopamine receptor (Homo sapiens) (UniProt P14416); experiment: Dopamine D2 receptor (DRD2) small molecule agonists, cell-based qHTS assay (AID 1963594); further: nearly all actives have a fitted effect of over 35% in size
Sequence of D(2) dopamine receptor (Homo sapiens) (P14416 whole entry, looked up): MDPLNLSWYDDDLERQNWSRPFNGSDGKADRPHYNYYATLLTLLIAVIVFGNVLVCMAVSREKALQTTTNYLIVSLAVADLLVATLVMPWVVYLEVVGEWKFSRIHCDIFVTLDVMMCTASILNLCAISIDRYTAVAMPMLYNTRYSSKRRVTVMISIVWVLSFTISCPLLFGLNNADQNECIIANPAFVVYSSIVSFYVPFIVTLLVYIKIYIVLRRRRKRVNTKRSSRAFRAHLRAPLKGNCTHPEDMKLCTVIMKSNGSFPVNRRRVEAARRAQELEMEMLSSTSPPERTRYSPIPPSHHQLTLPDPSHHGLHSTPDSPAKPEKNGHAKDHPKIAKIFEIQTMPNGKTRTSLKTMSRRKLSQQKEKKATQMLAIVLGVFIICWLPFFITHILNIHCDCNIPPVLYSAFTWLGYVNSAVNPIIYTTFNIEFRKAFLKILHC
In short: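 HEK293 cells stably expressing human DRD2, pre-treated with PDE inhibitor Ro20-1724 (0.1 mM final) and compound 10 min at room temperature, then stimulated with NKH477 (200nM […]) for 30 min. cAMP read by HTRF (665/620 nm).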

[20] = target: D(2) dopamine receptor (Homo sapiens) (UniProt P14416); experiment: Dopamine D2 receptor (DRD2) small molecule antagonists, cell-based qHTS assay (AID 1963595; active means well fitted inhibition curve with a large enough effect in the signal ratio in the repeat runs, with a control signal flat; the % refers to the signal ratio)
In short: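 Stable D2 receptor HEK293 line, 24 h after seeding. Compound preincubated 10 min, then quinpirole (12 nM) with forskolin analogue NKH477 (200 nM), 30 min, room temperature. Detection by time-resolved FRET of cAMP.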

Measured: Potency

O=[N+]([O-])c1ccc(CBr)cc1
inactive: all assays above

CCCCCCCCOC(=O)c1ccccc1C(=O)OCCCCCCCC
inactive: all assays above

CCOS(C)(=O)=O
inactive: all assays above

Nc1c(Oc2ccccc2)cc(O)c2c1C(=O)c1ccccc1C2=O
inactive: all assays above

COc1cc2c(cc1OC)[C@@]13CCN4CC5=CCO[C@H]6CC(=O)N2[C@H]1[C@H]6[C@H]5C[C@H]43
inactive: all assays above

Oc1ccc(Cl)c(Cl)c1
inactive: all assays above

CC(C)N1C(=O)c2ccccc2NS1(=O)=O
inactive: all assays above

O=[N+]([O-])c1cc(Cl)c(Cl)c(Cl)c1
inactive: all assays above

CC1CC(CC2CCC(N)C(C)C2)CCC1N (stereo not given)
active: [1] 7.82 µM | [14] 6.04 µM
inactive: all other assays above

CCOC(=O)C(c1c(O)c2ccccc2oc1=O)c1c(O)c2ccccc2oc1=O
inactive: all assays above

NC(=O)O
inactive: all assays above

[P]#[In]
inactive: all assays above

NNC(=O)c1ccccc1
active: [2] 56 µM | [8] 41.9 µM
inactive: all other assays above

O=C=NC1CCCCC1
inactive: all assays above

CC(=O)CCC(C)=O
inactive: all assays above

Reference: PubChem BioAssay (Tox21)
